Source: the supplement of paper PMC8975748
Structures can show the parent of a compound that is named as a salt. ± gives the standard deviation of the averaged measurements.

How the values were obtained:
[1] = system: Saccharomyces cerevisiae BY4741 SeMeCo community; assay: mean cell size (pixel area) (pixels); higher = larger cells; conditions: 10 µM; 24 h; SM minimal medium
Outline: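 The test system was a fluorescent Saccharomyces cerevisiae BY4741 community with four plasmids, each restoring one auxotrophy and carrying a fluorescent marker. Cells were grown for 24 h in SM medium with drug at a final 10 µM in 384-well plates, then fixed with paraformaldehyde and imaged by automated confocal microscopy for Harmony analysis of mean cell pixel area per well. Values represent the average of 3 replicates. Same SeMeCo high-content imaging drug screen: Selleck FDA-approved drugs at 10 µM, 24 h in SM medium, 384-well plates, 3 replicates.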

[2] = system: Saccharomyces cerevisiae BY4741 SeMeCo community; assay: z-score of prototroph abundance vs DMSO median; higher = larger share of this subpopulation than in DMSO controls; conditions: 10 µM; 24 h; SM minimal medium; subpopulation (auxotrophy): Prototroph
Outline: (§1)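 Scoring was based on each subpopulation's abundance, expressed as a z-score against the vehicle-well median. A Saccharomyces cerevisiae BY4741 community with four plasmids, each restoring one auxotrophy and encoding a distinct fluorescent protein, was pre-grown overnight to OD600 1.0, diluted to 0.3, and added at 70 µl to 384-well plates acoustically predosed with library drugs (10 µM final). It then grew 24 h in minimal SM medium before paraformaldehyde fixation and automated confocal microscopy, with single-auxotroph fluorescent strains setting thresholds and autofluorescence correction.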

[3] = system: Saccharomyces cerevisiae BY4741 SeMeCo community; assay: z-score of subpopulation abundance vs DMSO median, subpopulation auxotrophic for M; higher = larger share of this subpopulation than in DMSO controls; conditions: 10 µM; 24 h; SM minimal medium; subpopulation (auxotrophy): M
Outline: as §1

[4] = system: Saccharomyces cerevisiae BY4741 SeMeCo community; assay: z-score of subpopulation abundance vs DMSO median, subpopulation auxotrophic for L; higher = larger share of this subpopulation than in DMSO controls; conditions: 10 µM; 24 h; SM minimal medium; subpopulation (auxotrophy): L
Outline: as §1

[5] = system: Saccharomyces cerevisiae BY4741 SeMeCo community; assay: z-score of subpopulation abundance vs DMSO median, subpopulation auxotrophic for U; higher = larger share of this subpopulation than in DMSO controls; conditions: 10 µM; 24 h; SM minimal medium; subpopulation (auxotrophy): U
Outline: as §1

[6] = system: Saccharomyces cerevisiae BY4741 SeMeCo community; assay: z-score of subpopulation abundance vs DMSO median, subpopulation auxotrophic for H; higher = larger share of this subpopulation than in DMSO controls; conditions: 10 µM; 24 h; SM minimal medium; subpopulation (auxotrophy): H
Outline: as §1

[7] = system: Saccharomyces cerevisiae BY4741 SeMeCo community; assay: z-score of subpopulation abundance vs DMSO median, subpopulation auxotrophic for LU; higher = larger share of this subpopulation than in DMSO controls; conditions: 10 µM; 24 h; SM minimal medium; subpopulation (auxotrophy): LU
Outline: as §1

[8] = system: Saccharomyces cerevisiae BY4741 SeMeCo community; assay: z-score of subpopulation abundance vs DMSO median, subpopulation auxotrophic for HM; higher = larger share of this subpopulation than in DMSO controls; conditions: 10 µM; 24 h; SM minimal medium; subpopulation (auxotrophy): HM
Outline: as §1

[9] = system: Saccharomyces cerevisiae BY4741 SeMeCo community; assay: z-score of subpopulation abundance vs DMSO median, subpopulation auxotrophic for HU; higher = larger share of this subpopulation than in DMSO controls; conditions: 10 µM; 24 h; SM minimal medium; subpopulation (auxotrophy): HU
Outline: as §1

[10] = system: Saccharomyces cerevisiae BY4741 SeMeCo community; assay: z-score of subpopulation abundance vs DMSO median, subpopulation auxotrophic for UM; higher = larger share of this subpopulation than in DMSO controls; conditions: 10 µM; 24 h; SM minimal medium; subpopulation (auxotrophy): UM
Outline: as §1

[11] = system: Saccharomyces cerevisiae BY4741 SeMeCo community; assay: z-score of subpopulation abundance vs DMSO median, subpopulation auxotrophic for HL; higher = larger share of this subpopulation than in DMSO controls; conditions: 10 µM; 24 h; SM minimal medium; subpopulation (auxotrophy): HL
Outline: as §1

[12] = system: Saccharomyces cerevisiae BY4741 SeMeCo community; assay: z-score of subpopulation abundance vs DMSO median, subpopulation auxotrophic for HLU; higher = larger share of this subpopulation than in DMSO controls; conditions: 10 µM; 24 h; SM minimal medium; subpopulation (auxotrophy): HLU
Outline: as §1

[13] = system: Saccharomyces cerevisiae BY4741 SeMeCo community; assay: z-score of subpopulation abundance vs DMSO median, subpopulation auxotrophic for HLM; higher = larger share of this subpopulation than in DMSO controls; conditions: 10 µM; 24 h; SM minimal medium; subpopulation (auxotrophy): HLM
Outline: as §1

[14] = system: Saccharomyces cerevisiae BY4741 SeMeCo community; assay: z-score of subpopulation abundance vs DMSO median, subpopulation auxotrophic for HUM; higher = larger share of this subpopulation than in DMSO controls; conditions: 10 µM; 24 h; SM minimal medium; subpopulation (auxotrophy): HUM
Outline: as §1

[15] = system: Saccharomyces cerevisiae BY4741 SeMeCo community; assay: z-score of subpopulation abundance vs DMSO median, subpopulation auxotrophic for LUM; higher = larger share of this subpopulation than in DMSO controls; conditions: 10 µM; 24 h; SM minimal medium; subpopulation (auxotrophy): LUM
Outline: as §1

[16] = system: Saccharomyces cerevisiae BY4741 SeMeCo community; assay: z-score of subpopulation abundance vs DMSO median, subpopulation auxotrophic for HLUM; higher = larger share of this subpopulation than in DMSO controls; conditions: 10 µM; 24 h; SM minimal medium; subpopulation (auxotrophy): HLUM
Outline: as §1

[17] = system: Saccharomyces cerevisiae BY4741 SeMeCo community; assay: z-score of subpopulation abundance vs DMSO median, subpopulation auxotrophic for LM; higher = larger share of this subpopulation than in DMSO controls; conditions: 10 µM; 24 h; SM minimal medium; subpopulation (auxotrophy): LM
Outline: as §1

Row | SMILES | mean cell size [1] | z-score of prototroph abundance [2] | z-score of subpopulation abundance [3] | z-score of subpopulation abundance [4] | z-score of subpopulation abundance [5] | z-score of subpopulation abundance [6] | z-score of subpopulation abundance [7] | z-score of subpopulation abundance [8] | z-score of subpopulation abundance [9] | z-score of subpopulation abundance [10] | z-score of subpopulation abundance [11] | z-score of subpopulation abundance [12] | z-score of subpopulation abundance [13] | z-score of subpopulation abundance [14] | z-score of subpopulation abundance [15] | z-score of subpopulation abundance [16] | z-score of subpopulation abundance [17]
1 | N[C@@H]1CCCCN(c2c(F)cc3c(=O)c(C(=O)O)cn(C4CC4)c3c2Cl)C1 [Besifloxacin HCl] | 12 ± 0.16 | -0.33 | -0.11 | 0.15 | 0.87 | 0.1 | 0.95 | -0.14 | 0.44 | -0.28 | -0.33 | 0.25 | 0.44 | -0.3 | -0.19 | 0.22 | 
2 | O=C1c2cccc3c2[C@H](CCC3)CN1[C@@H]1CN2CCC1CC2 [Palonosetron] | 12.2 ± 0.14 | -0.11 | -0.21 | -0.81 | -0.35 | -0.77 | -0.39 |  | -0.06 | 0.49 | -0.45 | -0.63 | -0.49 | 0.12 | 0.34 |  | -0.55
3 | Cc1cccc(C)c1OCC(C)N (stereo unspecified) [Mexiletine HCl] | 12.3 ± 0.13 | 0.5 | -0.98 | -0.39 | 0.62 |  | 0.44 | -0.64 | 0.61 | -0.36 | -0.55 | -0.19 | -1.23 | -0.49 | -0.37 | -0.35 | 
4 | C1N2CN3CN1CN(C2)C3 [Methenamine] | 12.21 ± 0.073 | -0.97 | 0.26 | -0.63 | 0.59 | 0.28 | -0.57 | 1.35 | 0.2 | 0.8 | -0.01 | -0.02 | 0.4 | 0.39 |  | -0.16 | 
5 | CCCc1nn(C)c2c(=O)[nH]c(-c3cc(S(=O)(=O)N4CCN(C)CC4)ccc3OCC)nc12 [Sildenafil] | 11.4 ± 0.3 | 1.69 | -1.17 | -1.03 | -0.11 | -2.48 | -0.5 |  | 0.7 |  | -1.43 | -0.35 | -1.11 | -0.61 |  |  | -0.52
6 | CC[C@H]1OC(=O)C[C@@H](O)[C@H](C)[C@@H](O[C@@H]2O[C@H](C)[C@@H](O)[C@H](N(C)C)[C@H]2O)[C@@H](CCN2C[C@H](C)C[C@H](C)C2)C[C@@H](C)C(=O)/C=C/C(C)=C/[C@@H]1CO[C@@H]1O[C@H](C)[C@@H](O)[C@@H](OC)[C@H]1OC [Tilmicosin] | 12.4 ± 0.17 | -1.13 | -0.16 | 0.75 |  | 0.98 | 1.26 |  | 1.52 | 0.65 | 1.91 | 0.58 | 0.13 | 0.75 | 1.68 | 0.67 | 0.46
7 | CCCNC(C)C(=O)Nc1ccccc1C (stereo unspecified) [Prilocaine hydrochloride] | 12.28 ± 0.063 | -0.24 | -0.36 | 0.41 | 0.86 | -0.67 | 1.11 | -0.46 | 0.08 |  | 0.03 | -0.01 | -0.05 | -0.27 | 0.73 | 0.58 | 
8 | C[C@@H](O)[C@H]1C(=O)N2C(C(=O)O)=C(S[C@@H]3CN[C@H](C(=O)N(C)C)C3)[C@H](C)[C@H]12 [Meropenem Trihydrate] | 12.6 ± 0.27 | -0.19 | 0.89 | 0.38 |  | 1.09 | 0.63 |  | -0.59 | -0.82 | 0.55 | 0.91 | 0.4 | -0.48 | -0.3 | -0.25 | 0.14
9 | Cn1c(=O)c2c(ncn2CC2OCCO2)n(C)c1=O [Doxofylline] | 12.2 ± 0.51 | 0.31 | -0.41 | 0.55 | -0.22 | -0.27 | 0.9 | -0.89 | -0.64 | -0.67 | 0.28 | -0.64 | -0.9 | -0.34 | -0.24 | -0.8 | 
10 | Oc1cccc(O)c1 [Resorcinol] | 12.4 ± 0.22 |  | -0.66 | -0.23 |  | -0.05 | -1.33 |  | -0.64 | -0.77 | -0.43 | 0 | -0.64 | -0.96 | -0.89 |  | -0.4
11 | C[C@H]1O[C@@H](O[C@H]2[C@@H](O)C[C@H](O[C@H]3[C@@H](O)C[C@H](O[C@H]4CC[C@@]5(C)[C@H](CC[C@@H]6[C@@H]5C[C@@H](O)[C@]5(C)[C@@H](C7=CC(=O)OC7)CC[C@]65O)C4)O[C@@H]3C)O[C@@H]2C)C[C@H](O)[C@@H]1O [Digoxin] | 12.4 ± 0.22 | 0.39 | -1.12 | -0.7 | 0.17 |  | -0.6 | -0.55 | 0.8 | -0.69 | -0.11 | -0.03 | -0.7 | -0.77 | -0.61 | -0.34 | 
12 | O=c1c(-c2ccc(O)cc2)coc2c([C@@H]3O[C@H](CO)[C@@H](O)[C@H](O)[C@H]3O)c(O)ccc12 [Puerarin] | 12.55 ± 0.11 | -0.2 | 0.72 | -0.61 | 0.36 | 0.2 | -0.47 | 1.09 | 0.41 | 0.39 | 0.23 | 0.12 | 1.18 | -0.25 | -1.14 | -0.33 | 
13 | COC(=O)C1=C(C)NC(C)=C(C(=O)OC2CCCN(Cc3ccccc3)C2)C1c1cccc([N+](=O)[O-])c1 (stereo unspecified) [Benidipine HCl] | 12.4 ± 0.23 | -0.13 | 0.13 | 1.12 | -1.06 | 0.92 | 0.07 |  |  |  |  | 0.26 | 0.06 | 0.12 | 0.29 | -0.21 | 1.8
14 | CN1C2CCC1CC(OC(=O)C(O)c1ccccc1)C2 (stereo unspecified) [Homatropine Bromide] | 12.31 ± 0.032 |  | -0.4 | -0.11 | 1.49 |  | 0.66 | -1.06 | 0.61 | 0.94 | -0.63 | -0.08 | -0.76 | 0 | 0.09 | 0.14 | 
15 | CCN1CCN(C(=O)N[C@@H](C(=O)N[C@@H]2C(=O)N3C(C(=O)O)=C(CSc4nnnn4C)CS[C@H]23)c2ccc(O)cc2)C(=O)C1=O [Cefoperazone] | 12.5 ± 0.21 |  | 0.6 | 0.4 | -0.72 | 0.43 | -0.39 | 0.3 | -0.48 | 0.26 | 0.07 | -0.34 | 0.34 | -0.49 | 0.47 | 0.24 | 
